target: T1, GST-Dm-Relish (Drosophila melanogaster, UniProt Q94527 99-473); test: protein-binding microarray (PBM); PBM: ~300 nM protein, 6 mM HEPES pH 7.8, 80 mM KCl, 0.5 mM EDTA, 0.5 mM EGTA, 6% glycerol, 35 ng/ul poly-dIdC, 1% milk, 1 h, room temperature; Ap Aiptasia and Nv Nematostella (sea anemones) / Co Capsaspora / Aq Amphimedon (sponge) / Dm Drosophila / Hu human; RHD is the Rel homology domain; high values mean tight binding; settings: dsDNA, one strand shown
T1 sequence: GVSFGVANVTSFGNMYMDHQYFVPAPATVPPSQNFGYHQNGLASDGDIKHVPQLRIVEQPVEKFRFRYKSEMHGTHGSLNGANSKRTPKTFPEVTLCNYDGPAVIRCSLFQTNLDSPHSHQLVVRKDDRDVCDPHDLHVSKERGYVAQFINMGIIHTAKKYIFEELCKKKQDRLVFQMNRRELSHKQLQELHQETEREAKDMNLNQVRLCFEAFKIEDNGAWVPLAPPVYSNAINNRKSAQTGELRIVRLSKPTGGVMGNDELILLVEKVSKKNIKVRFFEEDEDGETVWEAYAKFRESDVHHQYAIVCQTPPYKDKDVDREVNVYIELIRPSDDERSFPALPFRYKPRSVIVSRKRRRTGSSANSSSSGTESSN

| Sequence | binding signal [z-score] |
| --- | --- |
| CCGATTAACATCACCCACGAGGGTGATGTTAATCGGGTCTTGATTCGCTTGACGCTGCTG | 1.29 |
| CCGATTAACATCACGTTATTTCCTGATGTTAATCGGGTCTTGATTCGCTTGACGCTGCTG | 1.09 |
| CCGATTAACATCAGGAAAAAAACTGATGTTAATCGGGTCTTGATTCGCTTGACGCTGCTG | 1.23 |
| CCGATTAACATCAGGAAAGAACATGATGTTAATCGGGTCTTGATTCGCTTGACGCTGCTG | 3.57 |
| CCGATTAACATCACGTACATTCCTGATGTTAATCGGGTCTTGATTCGCTTGACGCTGCTG | 1.63 |
| CCGATTAACATCAGTAAACTCCATGATGTTAATCGGGTCTTGATTCGCTTGACGCTGCTG | 1.1 |
| CCGATTAACATCACAATAACGGGTGATGTTAATCGGGTCTTGATTCGCTTGACGCTGCTG | 1.63 |
| CCGATTAACATCAAGGAAAATACTGATGTTAATCGGGTCTTGATTCGCTTGACGCTGCTG | 1.2 |
| CCGATTAACATCAGTAATTTACATGATGTTAATCGGGTCTTGATTCGCTTGACGCTGCTG | 6.73 |
| CCGATTAACATCAAAATTCCAGGTGATGTTAATCGGGTCTTGATTCGCTTGACGCTGCTG | 1.13 |
| CCGATTAACATCACAACGGAATGTGATGTTAATCGGGTCTTGATTCGCTTGACGCTGCTG | 1.37 |
| CCGATTAACATCACCCACGACGATGATGTTAATCGGGTCTTGATTCGCTTGACGCTGCTG | 1.04 |
| CCGATTAACATCAGGAAATAACATGATGTTAATCGGGTCTTGATTCGCTTGACGCTGCTG | 2.04 |
| CCGATTAACATCAGGGTGTAGTTTGATGTTAATCGGGTCTTGATTCGCTTGACGCTGCTG | 1.07 |
| CCGATTAACATCAGTATTTTCCATGATGTTAATCGGGTCTTGATTCGCTTGACGCTGCTG | 1.33 |
| CCGATTAACATCACGGAAAATACTGATGTTAATCGGGTCTTGATTCGCTTGACGCTGCTG | 1.21 |
| CCGATTAACATCACGTGATTTCCTGATGTTAATCGGGTCTTGATTCGCTTGACGCTGCTG | 4.11 |
| CCGATTAACATCACAAATTTTCCTGATGTTAATCGGGTCTTGATTCGCTTGACGCTGCTG | 2.01 |
| CCGATTAACATCACGTAAACTCCTGATGTTAATCGGGTCTTGATTCGCTTGACGCTGCTG | 1.72 |
| CCGATTAACATCAATGGATTTCCTGATGTTAATCGGGTCTTGATTCGCTTGACGCTGCTG | 1.12 |
| CCGATTAACATCACGTTTTTTCCTGATGTTAATCGGGTCTTGATTCGCTTGACGCTGCTG | 1.57 |
| CCGATTAACATCAGGAAAAACACTGATGTTAATCGGGTCTTGATTCGCTTGACGCTGCTG | 2.61 |
| CCGATTAACATCACCCATTTCCGTGATGTTAATCGGGTCTTGATTCGCTTGACGCTGCTG | 1.34 |
| CCGATTAACATCAAAATTCCATATGATGTTAATCGGGTCTTGATTCGCTTGACGCTGCTG | 1.14 |

From publication PMC5700166
